Assay outcomes from PubChem.
S aureus QS inh = blocks AIP-induced quorum sensing reporter in S. aureus. S. aureus RN6390 RNAIII-GFP reporter, flow cytometry 3 h. inhibition, % at 2 µM. 0.3% of 24,000 active. AID 527;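 active = share of bacteria positive for the green fluorescent reporter and its mean brightness both inhibited by 50% or more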;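 also: 0% = AIP-stimulated control and 100% = unstimulated bacteria without AIP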
LNCaP diff act = activators of LNCaP prostate cell differentiation | flow cytometry side scatter, 4 d | side scatter shift, % at 10 µM | 0.56% of 24,000 active;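 active = side scatter shift above 30%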;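 also: androgen-responsive LNCaP prostate cancer cells in charcoal-stripped serum medium; percent of cells past a gate set so DMSO wells show 10% shift; higher shift means more granular cells and more differentiation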
* hit, by the source's call. Shown are actives, neighbours in structure and some others; about 0.91% of the full set was active somewhere.

What do the screens show for `CSc1ccc(C2C(C#N)=C(N)N(c3ccccc3)C3=C2C(=O)CCC3)cc1` (stereo not drawn)?
S aureus QS inh: 0; LNCaP diff act: 5

What do the screens show for `C=CCn1c(=N)n(CC(O)COc2ccccc2OC)c2ccccc21` (stereo not drawn)?
S aureus QS inh: -1; LNCaP diff act: 12

What do the screens show for `CCN1CCCC1CNC(=O)C1CCN(Cc2nc(-c3cccc(Br)c3)oc2C)CC1` (stereo not drawn)?
S aureus QS inh: -3; LNCaP diff act: 63*

What do the screens show for `Cc1oc(-c2ccc(Cl)cc2)nc1CN1CCC(C(=O)NCCCN2CCCC2=O)CC1`?
S aureus QS inh: -10; LNCaP diff act: 7

Results for O=C(Cn1c(=O)oc2cc(S(=O)(=O)N3CCCCCC3)ccc21)NC1CCCCCCC1 ?
S aureus QS inh: -5; LNCaP diff act: 24

How did COc1cccc(-n2nnc3c(=O)n(Cc4cccc(F)c4)cnc32)c1 do in these assays?
S aureus QS inh: 0; LNCaP diff act: 3

Results for COC(=O)C1=C(C)N=c2s/c(=C/c3cccs3)c(=O)n2C1c1cccs1 (stereo not drawn) ?
S aureus QS inh: 4; LNCaP diff act: 31*

Results for CCOC(=O)c1cc(-c2nnc(-c3ccc(Oc4ccccc4)cc3)o2)c(C)nc1C ?
S aureus QS inh: 3; LNCaP diff act: 4

Results for O=C(COc1ccc(S(=O)(=O)N2CCCC2)cc1Cl)NC1CC1 ?
S aureus QS inh: 0; LNCaP diff act: 36*

Results for CCOc1ccccc1NC(=O)C1CCCN(S(=O)(=O)c2cccc3cccnc23)C1 (stereo not drawn) ?
S aureus QS inh: -1; LNCaP diff act: 12

How did O=C(NCCN1CCN(c2ccccc2)CC1)c1cccn2c(=O)c3ccccc3nc12 do in these assays?
S aureus QS inh: 80*; LNCaP diff act: 0

What do the screens show for `CCCS(=O)(=O)N1CCCC(C(=O)NCCc2ccc(Cl)cc2)C1` (stereo not drawn)?
S aureus QS inh: 1; LNCaP diff act: 10

Results for Cc1cc(NC(=O)c2ccc(S(=O)(=O)N3CCCC3)cc2)nc2c1c(=O)oc1ccccc12 ?
S aureus QS inh: -7; LNCaP diff act: 3

Results for CCN(C(=O)c1c(OC)cccc1OC)c1nnc(-c2cccnc2)s1 ?
S aureus QS inh: -6; LNCaP diff act: 14

Results for CCOc1cccc2cc(-c3cn4cc(C)ccc4n3)c(=O)oc12 ?
S aureus QS inh: 0; LNCaP diff act: 57*

Results for CCc1c(C)sc(NC(=O)c2cc(C)on2)c1C#N ?
S aureus QS inh: 90*; LNCaP diff act: 2

How did CN1CCN(c2cc3c(c4c2[nH]c2ccccc24)C(=O)CC(C)(C)C3)CC1 do in these assays?
S aureus QS inh: 0; LNCaP diff act: 63*

What do the screens show for `c1ccc(-c2ccc(C(c3ccccc3)n3ccnc3)cc2)cc1` (stereo not drawn)?
S aureus QS inh: 58*; LNCaP diff act: 3

What do the screens show for `CCc1ccc(-c2nc(CN3CCC(C(=O)NCCN(CC)c4ccccc4)CC3)c(C)o2)cc1`?
S aureus QS inh: 10; LNCaP diff act: 32*

How did CCOc1ccccc1NC(=O)Cn1nnc(C(=O)Nc2ccccc2Cl)c1N do in these assays?
S aureus QS inh: 4; LNCaP diff act: 10

How did O=C(NCCCc1ccccc1)c1cnc2n(c1=O)CCS2 do in these assays?
S aureus QS inh: 56*; LNCaP diff act: 6

How did O=C(NCCCN1CCOCC1)c1cc(-c2ccc3c(c2)OCO3)nc2ccccc12 do in these assays?
S aureus QS inh: -4; LNCaP diff act: 12

How did Cc1ccccc1-n1c(=O)c2ccccc2n2nnnc12 do in these assays?
S aureus QS inh: -2; LNCaP diff act: 4

How did CCOC(=O)c1cnc2nc(C)[nH]n2c1=O do in these assays?
S aureus QS inh: -1; LNCaP diff act: 2

Results for Cc1cc(C)n2nnnc2c1C#N ?
S aureus QS inh: 2; LNCaP diff act: 37*

How did COc1ccc(OC)c(NC(=O)CSc2nnc(-c3ccco3)n2-c2ccccc2)c1 do in these assays?
S aureus QS inh: 1; LNCaP diff act: 17

Results for Cc1ccc(C)n1CCN1CCN(CC(=O)Nc2ccc(S(N)(=O)=O)cc2)CC1 ?
S aureus QS inh: -2; LNCaP diff act: 8

How did CCn1c(=O)cc(SCC(=O)NCCCN2CCN(c3ccccc3F)CC2)c2ccccc21 do in these assays?
S aureus QS inh: 4; LNCaP diff act: 49*

How did COc1ccc(N(CC(=O)N2CCc3ccccc3C2)S(=O)(=O)c2c(C)[nH]c(=O)[nH]c2=O)cc1 do in these assays?
S aureus QS inh: -5; LNCaP diff act: 6

Results for N=c1n(CCO)c2ccccc2n1CCOc1ccc(Cl)cc1Cl ?
S aureus QS inh: -2; LNCaP diff act: 39*

How did CCOc1ccc(N(CC(=O)N2CC=C(c3ccccc3)CC2)S(=O)(=O)c2c(C)noc2C)cc1 do in these assays?
S aureus QS inh: 53*; LNCaP diff act: 1

Results for Cc1ccccc1-c1nc(CN2CCC(C(=O)NCCCN3CCCC3)CC2)c(C)o1 ?
S aureus QS inh: 0; LNCaP diff act: 65*

What do the screens show for `Cc1cccc(C(=O)N2CCC(n3nnc4cc(F)ccc43)CC2)c1`?
S aureus QS inh: 0; LNCaP diff act: 8

What do the screens show for `COc1ccc(NC(=O)C(c2ccccc2)N(C)C(=O)c2cnccn2)cc1` (stereo not drawn)?
S aureus QS inh: 1; LNCaP diff act: 7

How did Cc1cc(C(=O)Nc2sc3c(c2C#N)CCCC3)no1 do in these assays?
S aureus QS inh: 0; LNCaP diff act: 3

What do the screens show for `CC1CCCN(C(C(=O)Nc2ccc3c(c2)OCO3)c2ccccc2)C1` (stereo not drawn)?
S aureus QS inh: 99*; LNCaP diff act: 13

How did COc1ccccc1NC(=O)C1=C(C)Nc2nnnn2C1c1ccncc1 (stereo not drawn) do in these assays?
S aureus QS inh: -5; LNCaP diff act: 12

Results for COc1ccccc1-n1c(=S)sc2c(=O)n(Cc3ccco3)c(SC)nc21 ?
S aureus QS inh: 52; LNCaP diff act: 11

What do the screens show for `Cn1c(=O)oc2cc(S(=O)(=O)N3CCC(C(=O)NCC4COc5ccccc5O4)CC3)ccc21` (stereo not drawn)?
S aureus QS inh: -2; LNCaP diff act: 7

What do the screens show for `CCn1c(SCC(=O)Nc2ccc(Cl)cc2)nnc1C1CC1`?
S aureus QS inh: -2; LNCaP diff act: 6

How did Cc1ccc(S(=O)(=O)c2c(C)nn(C(C)(C)C)c2OC(=O)c2ccco2)cc1 do in these assays?
S aureus QS inh: -19; LNCaP diff act: 14

What do the screens show for `Cc1oc(-c2cccc(Cl)c2)nc1CN1CCC(C(=O)N2CCN(c3ccccn3)CC2)CC1`?
S aureus QS inh: 23; LNCaP diff act: 24

How did Cc1ccccc1-c1nc(CN2CCC(C(=O)NCCCN3CC(C)CC(C)C3)CC2)c(C)o1 (stereo not drawn) do in these assays?
S aureus QS inh: 8; LNCaP diff act: 75*

How did COc1ccc(/C(O)=C2/C(=O)C(=O)N(CCCN(C)C)C2c2ccco2)cc1Cl (stereo not drawn) do in these assays?
S aureus QS inh: -1; LNCaP diff act: 12

Results for N=c1c(C(=O)NCc2ccccc2)cc2c(=O)n3ccccc3nc2n1Cc1ccco1 ?
S aureus QS inh: 7; LNCaP diff act: 11
